# Experimental data reported in PubChem BioAssay AID2284363 (EPA ToxCast).
# Activity calls are given as the source filed them. How the source made its calls: active means hit-call score of the fitted dose curve at least 0.9, where 1 is the maximum; inactive means score below 0.9.
# Target: Nuclear factor erythroid 2-related factor 2 (Homo sapiens) (UniProt Q16236)
# Assay: ERF_US_NR_hNFE2L2: Eurofins (ERF) Cell Based Nuclear Translocation LeadHunter Assay for human Transcription Factor Keap1-Nrf2 Agonism
# Protocol: ERF_US_NR_hNFE2L2 is a cell-based, single-readout assay that uses extracted gene-proteins in a cell-line assay. Measurements were taken 6 hours after chemical dosing in a 384-well plate. See Keap1-Nrf2 Human Transcription Factor Cell Based Agonist Nuclear Translocation Assay, DiscoverX.ERF_US_NR_hNFE2L2 is an assay component calculated from the ERF_US_NR_hNFE2L2 assay. It is designed to measure protein fragment complementation using a type of binding reporter as detected by chemiluminescence with fluorimetry technology.Data from the assay component ERF_US_NR_hNFE2L2 was analyzed at the assay endpoint, ERF_US_NR_hNFE2L2, in the positive analysis fitting direction relative to DMSO as the negative control and baseline of activity. Using a type of binding reporter, gain-of-signal activity can be used to understand changes in binding as they relate to gene NFE2L2. To generalize the intended target to other relatable targets, this assay endpoint is annotated to the dna binding intended target family, where the subfamily is basic leucine zipper.
# Cells were seeded in a total volume of 20 uL into white walled, 384-well microplates and incubated at 37C overnight prior to testing.For agonist determination, cells were incubated with sample to induce response. […] The results are expressed as a percent efficacy relative to the maximum response of the control ligand.
# Sequence of Nuclear factor erythroid 2-related factor 2 (Homo sapiens) (Q16236 whole entry, looked up): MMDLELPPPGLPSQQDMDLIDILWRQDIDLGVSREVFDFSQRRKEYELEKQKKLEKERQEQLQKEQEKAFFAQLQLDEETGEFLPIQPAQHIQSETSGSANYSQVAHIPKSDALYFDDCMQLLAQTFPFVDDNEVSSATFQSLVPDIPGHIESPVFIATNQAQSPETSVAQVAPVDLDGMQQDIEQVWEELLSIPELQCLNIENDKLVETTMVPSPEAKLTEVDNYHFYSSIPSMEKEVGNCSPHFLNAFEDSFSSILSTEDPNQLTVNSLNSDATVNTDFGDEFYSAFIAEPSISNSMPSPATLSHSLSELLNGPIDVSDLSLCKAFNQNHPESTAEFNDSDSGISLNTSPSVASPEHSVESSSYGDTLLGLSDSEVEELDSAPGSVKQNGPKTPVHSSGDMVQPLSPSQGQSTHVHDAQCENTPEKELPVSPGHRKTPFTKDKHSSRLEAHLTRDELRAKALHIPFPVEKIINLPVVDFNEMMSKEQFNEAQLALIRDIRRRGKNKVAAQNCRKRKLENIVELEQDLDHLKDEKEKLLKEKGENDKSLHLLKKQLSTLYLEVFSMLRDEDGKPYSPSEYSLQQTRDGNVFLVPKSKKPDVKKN
Compound,outcome,AC50
CCNS(=O)(=O)C(F)(F)C(F)(F)C(F)(F)C(F)(F)C(F)(F)C(F)(F)C(F)(F)C(F)(F)F,inactive,
CC(C)(C)c1cc(O)ccc1O,,12.2 µM (active)
